According to ChEMBL document CHEMBL4513216, “Probing the Open Global Health Chemical Diversity Library for Multistage-Active Starting Points for Next-Generation Antimalarials” (ACS Infect Dis, 2020):
About 8,600 (12%) of roughly 69,000 compounds showed an effect of 50% or more. This excerpt belongs to a sample that is enriched for strong results.

Test system: Plasmodium berghei
Assay: Screen against P. berghei liver stage (PbLuc), transformed with Luciferase, at 10uM
Type: functional, HepG2
Settings: tested at 10 uM

Compound | INHIBITION [%]
c1ccc(CN2CCc3c(COCC4CC4)cncc3C2)nc1 | 23.5
COc1ncccc1C(=O)N1CC[C@H]2C[C@@H](c3ccncn3)O[C@@H]2C1 | -42.8
O=S1(=O)NCC2(CCN(Cc3ccc(Cl)s3)C2)Oc2ncccc21 (configuration not stated) | 30
COC(=O)c1ccc(S(=O)(=O)NCc2cccnc2N(C)C)cc1 | 52.7
CC(CO)(NC(=O)NCc1ccc(Br)s1)C1CC1 (configuration not stated) | -12.7
O=C(c1ccco1)N1CCCC1C1CCN(Cc2ccccc2)CC1 (configuration not stated) | 21.3
c1ccc(CN2CCO[C@H]3[C@H](OCCN4CCCC4)CC[C@@H]32)nc1 | 26.8
Cn1cc(-c2ncc3c(c2C(=O)O)CCN(Cc2ccccn2)C3)cn1 | 29.4
Cc1ccsc1CN(C)c1nc2c(cnn2C(C)(C)C)c(=O)[nH]1 | 70.7
N#Cc1cccc(OCCN2CCCC2C(=O)N2CCSCC2)c1 (configuration not stated) | 55.3
O=C(Nc1ccccc1)N1CCC2(CC(=O)N(c3ccsc3)C2)C1 (configuration not stated) | -12.2
CSCc1noc(CNC(=O)C2CCN(C(=O)C3CC3)CC2)n1 | 23
c1cnc(N2CCC(OCCN3CCCCC3)C2)nc1 (configuration not stated) | 40.6
COCCN1CCC2(COCCN(C(=O)Cc3cccs3)C2)C1 (configuration not stated) | -58.7
Cc1cc(NC(=O)N(C)CCN2CCN(c3ccccc3)CC2)on1 | 35.5
COc1ccc(CN(C(=O)C2CCCO2)c2ccncc2)cc1 (configuration not stated) | 27.5
CC(NC(=O)NCc1ccccc1)(C(=O)O)c1ccco1 (configuration not stated) | 58
CNc1ccc(C(=O)N(C)Cc2ccc3ccccc3n2)cn1 | 69.7
Cc1cc(C)c2nc(CN(C)C(C)c3ccncn3)cc(O)c2c1 (configuration not stated) | -33.3
O=C1[C@H]2CN(Cc3ccncc3)C[C@H]2CN1c1cncnc1 | 32.8
Cc1cnn(CC2CN(CC(=O)N(C)Cc3ccccc3)CCO2)c1 (configuration not stated) | 13.3
CN(CCc1ccccc1)C(=O)c1cccnc1OCC(F)(F)F | 45.1
Cn1nc(C(=O)NCc2ccc(OC3CCCCC3)nc2)ccc1=O | 47.7
O=C(c1ccncc1)N1CCC2(CC1)CCN(Cc1ccccn1)C2=O | 14.6
COc1ccccc1CN1C[C@@H](F)[C@@H](OCc2nc3ncccc3[nH]2)C1 | 50.7
O=C(c1cc(F)ccc1O)N1CCN(C2CCSC2)CC1 (configuration not stated) | -75.7
C=Cc1cccc(CN2C[C@@H]3CC[C@H]2CN(Cc2c(C)noc2C)C3)c1 | -19.2
